About 4,300 (8.3%) of roughly 52,000 compounds were called active. The list comes from a sample in which actives are over-represented; it also holds similar structures and randomly drawn compounds. A number with no mark means an inactive call. Cut-off read from the data, not from the text of the source: active = survival mostly below about 52% (no sharp cut-off); inactive = mostly above about 56%.
System: DeltatarO mutant
Test: growth inhibition of S. aureus wild type versus tarO mutant, primary screen, teichoic acid synthesis inhibitors, RN4220, OD600 (AID 463173)
Settings: OD600, 18 h, active compounds read low, screened at 18.75 µg/mL (by protocol)

Structure (SMILES) | survival
Cc1cccc(CCNC(=O)c2cc3c(s2)-c2c(C)cccc2OC3)c1 | 83%
CC(=O)N1CCc2c(sc(NC(=O)CSc3ccc(C)cc3)c2-c2nc3ccccc3s2)C1 | 92%
Cc1oc2ncnc(N3CCOCC3)c2c1C(=O)NCCc1ccccc1 | 89%
CCCOc1ccc(C(=O)NCC2OCCc3ccccc32)cc1 (stereo not drawn) | 49%
COc1ccc(-c2noc(-c3ccc(N4CCN(C)CC4)c([N+](=O)[O-])c3)n2)cc1OC | 50%
Cc1cccc(CNC(=O)c2cnc3c(-c4cccc(C)c4)c(C)nn3c2C)c1 | 17% (active)
On1c2c(c3c4nonc4ccc31)CCCC2 | 0% (active)
Nc1ncnc2nc(SCCO)[nH]c12 | 63% (active)
Cc1cc(Nc2ccc(C)c(Cl)c2)n2nc(-c3ccccc3)nc2n1 | 57%
CC(=O)c1cc2c(cc1N/C(=N/S(=O)(=O)c1ccccc1)c1ccc(Cl)cc1)OCO2 | 0% (active)
CC1=C(C(=O)OCC2CCCO2)C(c2ccccc2)NC(=O)N1 (stereo not drawn) | 102%
CC(C)(C)C(=O)Nc1cc(-c2cccc(Br)c2)nn1-c1ccccc1 | 81%
Cc1ccc2oc(-c3cccc(NC(=O)c4cccc5c(Br)cccc45)c3)nc2c1 | 153%
CC(C)c1ccc2c(c1)NC(c1ccncc1)=NC(c1cccs1)=N2 | 72%
N#CCSc1nc(N)cc(N)n1 | 52% (active)
CCOC(=O)c1c(-c2cccs2)csc1NC(=O)C(F)(F)F | 70%
COc1cc(NC(=O)CCn2cnc3ccccc3c2=O)cc(OC)c1 | 122%
COc1ccc(Nc2ncnc3scc(-c4ccc(F)cc4)c23)cc1 | 92%
CCOC(=O)c1ccc(NC(=O)CCC(=O)N2Cc3ccccc3Oc3ncccc32)cc1 | 92%
Cc1cccc(C)c1NC(=O)C1CCN(S(=O)(=O)c2cccc3nsnc23)CC1 | 89%
CCOc1cc(C2c3c(-c4cc(C)ccc4O)n[nH]c3C(=O)N2CCCOC(C)C)ccc1O (stereo not drawn) | 90%
Cn1c(=O)oc2cc(S(=O)(=O)N3CCC(C(=O)N4CCN(c5ccc(Cl)cc5)CC4)CC3)ccc21 | 56%
CC(=O)N1CCC2(CC1)OC(=O)C(C)=C2C(=O)Nc1cccc(Cl)c1C | 70%
Cc1cccn2c(=O)c3cc(C(=O)NCC(C)C)sc3nc12 | 63% (active)
COc1ccc(OCCCCn2c(C3CC(=O)N(c4cccc(Cl)c4)C3)nc3ccccc32)cc1 (stereo not drawn) | 86%
CC(C)c1ccc(NC(c2nnc(-c3ccccc3)o2)c2ccc(F)cc2Cl)cc1 (stereo not drawn) | 84%
O=C1C=CC(=O)C(c2ccc(Cl)cc2)=C1 | 66%
Cc1nn(C(C)C(=O)Nc2ccccc2C(F)(F)F)c(=O)c2c1sc1ccccc12 (stereo not drawn) | 107%

Source: PubChem BioAssay AID463173 (ICCB-Longwood Screening Facility, Harvard Medical School, 2010)
